Here are results for 31 compounds from PubChem BioAssay (NCATS).

SMILES strings stand for the structures. Activity calls are given as the source filed them. Calls come from the whole dose curve. Non-standard residues stand in square brackets, D forms with d. Residues, ends and D or L forms follow the SMILES beside them. *: point of attachment. Sta = CC(C)C[C@H](N)[C@@H](O)CC(=O)O; Isovaleryl = CC(C)CC(=O)*

One assay in a line: qHTS drug screen for cell cycle checkpoint inhibitors in PARPi-resistant BRCA-mutant ovarian cancer cell lines. (AID 1963452). The conditions noted are these: PEO1/OlaR viability, CellTiter-Glo luminescence, 96 h; stronger effect = lower value. In outline: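 PEO1, PEO4 and PEO1/OlaR ovarian cancer cells, 600 per well, exposed 96 h at 37C to a dilution series. Viability read by CellTiter-Glo luminescence, normalized to DMSO and empty wells; activity summarized as Z-AUC.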
For orientation: In qHTS, concentration-response curves come from the screen itself.
In the case of `Cc1cc(Cl)ccc1OCCCC(=O)NO`, the Z-AUC was 0.502 (inactive).
For the compound `O=c1c(O)c(-c2cc(O)c(O)c(O)c2)oc2cc(O)cc(O)c12`, the Z-AUC is 1.5 (inactive).
Regarding `Cc1ccc(C)c(OCCCC(C)(C)C(=O)O)c1`, the Z-AUC is 1.52 (inactive).
Turning to `CN(C)C(=O)COC(=O)Cc1ccc(OC(=O)c2ccc(N=C(N)N)cc2)cc1`, the Z-AUC was -0.267 (inactive).
Still for that read-out and setting: in the case of `Nc1nc(N)c(N=O)c(OCC2CCCCC2)n1` it was -0.0306 (inactive).
On the same count and under the same terms, in the case of `Oc1ccc2ccccc2c1SSc1c(O)ccc2ccccc12` it was -0.118 (inactive).
The same measure, in the same setting: then `Clc1ccc2c(N3CCN(CCCN4CCN(c5ccnc6cc(Cl)ccc56)CC4)CC3)ccnc2c1`, with 0.751 (inactive); and `Oc1ccc(OCc2ccccc2)cc1`, with 0.481 (inactive); and `Nc1ncn([C@H]2C[C@H](O)[C@@H](CO)O2)c(=O)n1`, with 1.63 (inactive).
In the case of `O=C1c2c(O)cc(O)cc2OC(c2ccc(O)c(O)c2)C1O` (stereo not given), the Z-AUC was -0.835 (inactive).
On the same count and under the same terms, then `O=C(NCCO[N+](=O)[O-])c1cccnc1`, with -0.64 (inactive); and `Nc1cc(C(Cl)=C(Cl)Cl)c(S(N)(=O)=O)cc1S(N)(=O)=O`, with 1.44 (inactive); and `Cc1cc(=O)oc2cc(O)ccc12`, with 0.0735 (inactive).
On the same count and under the same terms, in the case of `CC(=O)Nc1ccc(O)cc1` it was 0.911 (inactive); in that of `COc1c2occc2cc2ccc(=O)oc12`, 0.446 (inactive); in that of `CCCCC(CC)COC(=O)C(C#N)=C(c1ccccc1)c1ccccc1` (stereo not given), 0.188 (inactive).
The same measure, in the same setting: in the case of `CC[C@]1(O)C[C@H]2CN(CCc3c([nH]c4ccccc34)[C@@](C(=O)OC)(c3cc4c(cc3OC)N(C=O)[C@H]3[C@@](O)(C(=O)OC)[C@H](OC(C)=O)[C@]5(CC)C=CCN6CC[C@]43[C@@H]65)C2)C1` it was -0.637 (inactive); in that of `O=c1oc2cc(O)ccc2s1`, 0.214 (inactive).
For `CCCS(=O)c1ccc2nc(NC(=O)OC)[nH]c2c1` (stereo not given), the Z-AUC was -0.279 (inactive).
Same read-out and setting: in the case of `CC(C)[C@H](N)C(=O)OCCOCn1cnc2c(=O)[nH]c(N)nc21` it was 1.05 (inactive).
On the same count and under the same terms, then `COc1cc2c(N3CCN(C(=O)Nc4ccc(OC(C)C)cc4)CC3)ncnc2cc1OCCCN1CCCCC1`, with 1.04 (inactive); and `Oc1ccc(-c2nc(-c3ccc(F)cc3)c(-c3ccncc3)[nH]2)cc1`, with 1.12 (inactive).
The same measure, in the same setting: then `CC(C)CC(=O)N[C@H](C(=O)N[C@H](C(=O)N[C@@H](CC(C)C)[C@@H](O)CC(=O)N[C@@H](C)C(=O)N[C@@H](CC(C)C)[C@@H](O)CC(=O)O)C(C)C)C(C)C` (Isovaleryl-VV[Sta]A[Sta]-OH), with 0.839 (inactive); and `Cc1ccc(Nc2nccc(N(C)c3ccc4c(C)n(C)nc4c3)n2)cc1S(N)(=O)=O`, with 1.07 (inactive); and `C[C@H](Cc1ccc(O)c(O)c1)[C@@H](C)Cc1ccc(O)c(O)c1`, with 1.18 (inactive).
As to `CCCc1cc(=O)[nH]c(=S)[nH]1`, the Z-AUC is -0.283 (inactive).
For the compound `COc1cc(OC)c(C(=O)CCCN2CCCC2)c(OC)c1`, the Z-AUC is 1.29 (inactive).
Same read-out and setting: then `Nc1ccc(S(N)(=O)=O)cc1`, with 0.067 (inactive); and `O=C1CCc2ccc(OCCCCN3CCN(c4cccc(Cl)c4Cl)CC3)cc2N1`, with -1.31 (inactive).

Staying with this assay, now noted: PEO1/OlaR viability, CellTiter-Glo luminescence, 96 h; measured here: PEO1 parental Z-AUC; stronger effect = lower value.
Take `Cc1cc(Cl)ccc1OCCCC(=O)NO`: the Z-AUC was 0.403.
On the same count and under the same terms, in the case of `O=c1c(O)c(-c2cc(O)c(O)c(O)c2)oc2cc(O)cc(O)c12` it was 1.23; in that of `Cc1ccc(C)c(OCCCC(C)(C)C(=O)O)c1`, 1.37.
Still for that read-out and setting: then `CN(C)C(=O)COC(=O)Cc1ccc(OC(=O)c2ccc(N=C(N)N)cc2)cc1`, with -0.623; and `Nc1nc(N)c(N=O)c(OCC2CCCCC2)n1`, with 0.757; and `Oc1ccc2ccccc2c1SSc1c(O)ccc2ccccc12`, with 0.665.
Still for that read-out and setting: then `Clc1ccc2c(N3CCN(CCCN4CCN(c5ccnc6cc(Cl)ccc56)CC4)CC3)ccnc2c1`, with 0.492.
In the case of `Oc1ccc(OCc2ccccc2)cc1`, the Z-AUC came out at 0.491.
For `Nc1ncn([C@H]2C[C@H](O)[C@@H](CO)O2)c(=O)n1`, the Z-AUC is -0.11.
Take `O=C1c2c(O)cc(O)cc2OC(c2ccc(O)c(O)c2)C1O` (stereo not given): the Z-AUC is -0.249.
On the same count and under the same terms, in the case of `O=C(NCCO[N+](=O)[O-])c1cccnc1` it was -0.487; in that of `Nc1cc(C(Cl)=C(Cl)Cl)c(S(N)(=O)=O)cc1S(N)(=O)=O`, 1.19; in that of `CC(=O)O[C@H]1C(=O)[C@@]2(C)C([C@H](OC(=O)c3ccccc3)[C@]3(O)C[C@H](OC(=O)[C@H](O)[C@@H](NC(=O)c4ccccc4)c4ccccc4)C(C)=C1C3(C)C)[C@]1(OC(C)=O)CO[C@@H]1C[C@@H]2O` (stereo not given in full), -2.74.
The same measure, in the same setting: then `Cc1cc(=O)oc2cc(O)ccc12`, with 0.832.
On to `CC(=O)Nc1ccc(O)cc1`, for which the Z-AUC came out at 0.308.
The same measure, in the same setting: in the case of `COc1c2occc2cc2ccc(=O)oc12` it was 1.07; in that of `CCCCC(CC)COC(=O)C(C#N)=C(c1ccccc1)c1ccccc1` (stereo not given), -0.152.
The same measure, in the same setting: then `CC[C@]1(O)C[C@H]2CN(CCc3c([nH]c4ccccc34)[C@@](C(=O)OC)(c3cc4c(cc3OC)N(C=O)[C@H]3[C@@](O)(C(=O)OC)[C@H](OC(C)=O)[C@]5(CC)C=CCN6CC[C@]43[C@@H]65)C2)C1`, with -1.14; and `O=c1oc2cc(O)ccc2s1`, with 0.00456.
As to `CCCS(=O)c1ccc2nc(NC(=O)OC)[nH]c2c1` (stereo not given), the Z-AUC is -0.314.
On the same count and under the same terms, then `CC(C)C[C@H](NC(=O)[C@H](Cc1ccccc1)NC(=O)c1cnccn1)B(O)O`, with -3.19.
Same read-out and setting: in the case of `CC(C)[C@H](N)C(=O)OCCOCn1cnc2c(=O)[nH]c(N)nc21` it was 0.583; in that of `COc1cc2c(N3CCN(C(=O)Nc4ccc(OC(C)C)cc4)CC3)ncnc2cc1OCCCN1CCCCC1`, 0.804; in that of `Oc1ccc(-c2nc(-c3ccc(F)cc3)c(-c3ccncc3)[nH]2)cc1`, -0.0618.
Still for that read-out and setting: then `CC(C)CC(=O)N[C@H](C(=O)N[C@H](C(=O)N[C@@H](CC(C)C)[C@@H](O)CC(=O)N[C@@H](C)C(=O)N[C@@H](CC(C)C)[C@@H](O)CC(=O)O)C(C)C)C(C)C` (Isovaleryl-VV[Sta]A[Sta]-OH), with 0.464; and `Cc1ccc(Nc2nccc(N(C)c3ccc4c(C)n(C)nc4c3)n2)cc1S(N)(=O)=O`, with 0.627; and `C[C@H](Cc1ccc(O)c(O)c1)[C@@H](C)Cc1ccc(O)c(O)c1`, with 0.707.
For the compound `CCCc1cc(=O)[nH]c(=S)[nH]1`, the Z-AUC is -0.244.
Turning to `COc1cc(OC)c(C(=O)CCCN2CCCC2)c(OC)c1`, the Z-AUC worked out at 0.91.
Take `Nc1ccc(S(N)(=O)=O)cc1`: the Z-AUC is 0.495.
Same read-out and setting: in the case of `O=C1CCc2ccc(OCCCCN3CCN(c4cccc(Cl)c4Cl)CC3)cc2N1` it was -0.72.
